Test systems include SK-MEL-2 melanoma; EKVX NSCLC; SN12C renal; UO-31 renal; TK-10 renal; ACHN renal; CAKI-1 renal; A498 renal; CCRF-CEM leukemia; MOLT-4 leukemia.
Experiment in all cases: NCI-60 one-dose screen, 48 h (100 = growth as untreated, 0 = no growth, -100 = all killed)
What all share (details): 10 µM unless noted

Structures are written as SMILES. This is part of a sample that, as a whole, favours compounds with a hit. Of some 83,000 tested, about 20% had one in any assay.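 For each line, cells grew in 96-well plates with the test compound present at a single concentration for 48 hours.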 Values without a mark were called inactive. Activity calls are given as the source filed them. The calls were made as follows: active = growth percent below 10; inactive = the rest.

As to `NS(=O)(=O)c1ccc(Nc2nc(Nc3ccccc3)nc(N3N=C(c4ccc(Cl)cc4)CC3c3ccc(Cl)cc3)n2)cc1` (stereo not given), the growth is 65.6% in the assay on SK-MEL-2 melanoma; 56.9% with EKVX NSCLC; 40.2% in the assay on SN12C renal; 48.9% in the assay with UO-31 renal; 89.3% in the assay on TK-10 renal; 32.6% with ACHN renal. In addition, the growth is 42.7% with CAKI-1 renal, 55.8% in the assay on A498 renal, 14.2% in the assay on CCRF-CEM leukemia and 17.3% in the assay on MOLT-4 leukemia.
In the case of `COc1ccccc1/C=C1\Oc2ccc(O)c(O)c2C1=O`, the growth in the assay with SK-MEL-2 melanoma was 102%; in the assay with EKVX NSCLC, 78.5%; with SN12C renal, 94.5%; in the assay with UO-31 renal it was 82.1%; with TK-10 renal it was 100%; with ACHN renal, 101%. The growth in the assay on CAKI-1 renal was 78.4%; with A498 renal, 85.1%; with CCRF-CEM leukemia, 75.5%; in the assay on MOLT-4 leukemia, 85%.
In the case of `C/C(=C(\c1ccc(O)cc1)c1ccc(OCCN2CCCCCC2)cc1)c1ccc(Cl)cc1`, the growth in the assay with SK-MEL-2 melanoma is -92.3% (active); in the assay with EKVX NSCLC it was -81.2% (active); with SN12C renal it was -84.7% (active); in the assay with UO-31 renal it was -93.3% (active); in the assay with TK-10 renal it was -95.2% (active); in the assay with ACHN renal, -88.2% (active). The growth was -97.3% (active) in the assay on CAKI-1 renal, -91% (active) with A498 renal, 3.56% (active) with CCRF-CEM leukemia and -21.6% (active) in the assay on MOLT-4 leukemia.
With `Cc1ccc2c(n1)C(=O)C(Cl)=C(Nc1cc(C(F)(F)F)cc(C(F)(F)F)c1)C2=O`, the growth in the assay on SK-MEL-2 melanoma was 74.5%; with EKVX NSCLC, 78%; with SN12C renal it was 92.1%; with UO-31 renal, 9.71% (active); in the assay on TK-10 renal, 106%; in the assay on ACHN renal it was -64.9% (active). Further, the growth in the assay with CAKI-1 renal was 81.4%; in the assay on A498 renal it was 80.4%; with CCRF-CEM leukemia it was 4.75% (active); with MOLT-4 leukemia, 9.31% (active).
`C#CCOc1ccc(/C=N/Nc2nc(-c3ccc(OC)cc3)cs2)cc1`: the growth in the assay on SK-MEL-2 melanoma is 95.8%; in the assay with EKVX NSCLC it was 62.8%; with SN12C renal, 78.3%; with UO-31 renal, 66.8%; in the assay with TK-10 renal, 101%; in the assay with ACHN renal, 84.2%. Also, the growth in the assay on CAKI-1 renal was 66.3%; in the assay on A498 renal it was 63%; in the assay with CCRF-CEM leukemia it was 76.1%; in the assay with MOLT-4 leukemia, 73.7%.
Regarding `Nc1nc(=O)n([C@H]2C[C@H](O)[C@@H](CO)O2)cc1C=O`, the growth with SK-MEL-2 melanoma is 109%; in the assay on EKVX NSCLC it was 112%; in the assay with SN12C renal, -19.5% (active); in the assay on UO-31 renal, 101%; with TK-10 renal it was 108%; in the assay with ACHN renal, 107%. The growth in the assay with CAKI-1 renal was 82.1%; in the assay on A498 renal, 121%; with CCRF-CEM leukemia it was 57.7%; in the assay on MOLT-4 leukemia, 92%.
In the case of `CN(C)S(=O)(=O)c1ccc(-c2nc(C(Cl)Cl)nc3cc(-c4ccc(F)cc4)nn23)cc1`, the growth in the assay on SK-MEL-2 melanoma is 9.25% (active); in the assay with EKVX NSCLC, 22.7%; with SN12C renal, 24.3%; with UO-31 renal, 44.3%; in the assay on TK-10 renal, 29.5%; in the assay on ACHN renal, 5.28% (active). In addition, the growth is 3.68% (active) in the assay on CAKI-1 renal, 49.7% with A498 renal, 21.7% in the assay on CCRF-CEM leukemia and 3.19% (active) in the assay on MOLT-4 leukemia.
In the case of `CC(=O)Nc1ccccc1-c1nc2ccccc2s1`, the growth in the assay with SK-MEL-2 melanoma was 104%; with EKVX NSCLC it was 96.1%; in the assay with SN12C renal it was 92.5%; with UO-31 renal it was 89.1%; in the assay with TK-10 renal, 97.7%; in the assay with ACHN renal, 102%. Moreover, the growth is 95.4% in the assay with CAKI-1 renal, 84.4% in the assay with A498 renal, 98.4% with CCRF-CEM leukemia and 104% in the assay on MOLT-4 leukemia.
`Cc1ccc(OCc2occc2C(=O)N2CCOCC2)cc1`: the growth is 107% in the assay with SK-MEL-2 melanoma; 96.5% with EKVX NSCLC; 103% with SN12C renal; 90.9% with UO-31 renal; 97.3% in the assay on TK-10 renal; 111% in the assay with ACHN renal. In addition, the growth with CAKI-1 renal is 93.7%; in the assay on A498 renal, 98.1%; in the assay on CCRF-CEM leukemia, 94.5%; with MOLT-4 leukemia, 109%.
With `CCOC(=O)C1=C(C)NC(C)=C(C(=O)OCc2ccccc2)C1c1cccc(C#N)c1` (stereo not given), the growth in the assay on SK-MEL-2 melanoma was 24.9%; in the assay on EKVX NSCLC it was 37.1%; with SN12C renal it was 36.5%; with UO-31 renal, 43.8%; in the assay with TK-10 renal it was 83.7%; with ACHN renal, 47.1%. Moreover, the growth in the assay on CAKI-1 renal was 32.4%; in the assay with A498 renal, -4.45% (active); with CCRF-CEM leukemia, 25.5%; with MOLT-4 leukemia, 31.5%.
Take `O=C(/C=C/c1cccc(F)c1)c1cccc(OCCCOc2cccc(C(=O)/C=C/c3cccc(F)c3)c2)c1`: the growth in the assay on SK-MEL-2 melanoma was 97.3%; in the assay on EKVX NSCLC it was 47.2%; in the assay on SN12C renal it was 82%; in the assay with UO-31 renal, 37.6%; in the assay with TK-10 renal, 114%; in the assay with ACHN renal, 89.4%. For the same compound, the growth in the assay on CAKI-1 renal is 90.4%; in the assay with A498 renal it was 90.8%; with CCRF-CEM leukemia it was 36.8%; in the assay with MOLT-4 leukemia, 56.3%.
Consider `COc1ccc2[nH]cc(-c3nc(N)nnc3-c3cn(C)c4ccc(Br)cc34)c2c1`, for which the growth in the assay on SK-MEL-2 melanoma is 9.85% (active); with EKVX NSCLC, 38.1%; with SN12C renal it was 42.6%; with UO-31 renal, 40.7%; with TK-10 renal, 54.3%; in the assay with ACHN renal it was 40.5%. Further, the growth in the assay with CAKI-1 renal is 29.1%; with A498 renal, -1.71% (active); with CCRF-CEM leukemia, 2.97% (active); in the assay on MOLT-4 leukemia, 10.7%.

The values above are taken from PubChem BioAssay (NCI).
